# Source: publication PMC4336329 (PLoS ONE, 2015)
# Screen size: about 310,000 compounds; about 2,200 (0.71%) showed an effect of 50% or more. The effect is printed as a negative number. This is one part of a sample in which strong results are shown more often than they occur.
# Target: human ether-à-go-go-related gene (hERG) potassium channel (human, UniProt Q12809)
# Assay: primary screen, population patch clamp on CHO cells stably expressing hERG; higher = less effect of the substance
# Sequence of human ether-à-go-go-related gene (hERG) potassium channel (Q12809 whole entry, looked up): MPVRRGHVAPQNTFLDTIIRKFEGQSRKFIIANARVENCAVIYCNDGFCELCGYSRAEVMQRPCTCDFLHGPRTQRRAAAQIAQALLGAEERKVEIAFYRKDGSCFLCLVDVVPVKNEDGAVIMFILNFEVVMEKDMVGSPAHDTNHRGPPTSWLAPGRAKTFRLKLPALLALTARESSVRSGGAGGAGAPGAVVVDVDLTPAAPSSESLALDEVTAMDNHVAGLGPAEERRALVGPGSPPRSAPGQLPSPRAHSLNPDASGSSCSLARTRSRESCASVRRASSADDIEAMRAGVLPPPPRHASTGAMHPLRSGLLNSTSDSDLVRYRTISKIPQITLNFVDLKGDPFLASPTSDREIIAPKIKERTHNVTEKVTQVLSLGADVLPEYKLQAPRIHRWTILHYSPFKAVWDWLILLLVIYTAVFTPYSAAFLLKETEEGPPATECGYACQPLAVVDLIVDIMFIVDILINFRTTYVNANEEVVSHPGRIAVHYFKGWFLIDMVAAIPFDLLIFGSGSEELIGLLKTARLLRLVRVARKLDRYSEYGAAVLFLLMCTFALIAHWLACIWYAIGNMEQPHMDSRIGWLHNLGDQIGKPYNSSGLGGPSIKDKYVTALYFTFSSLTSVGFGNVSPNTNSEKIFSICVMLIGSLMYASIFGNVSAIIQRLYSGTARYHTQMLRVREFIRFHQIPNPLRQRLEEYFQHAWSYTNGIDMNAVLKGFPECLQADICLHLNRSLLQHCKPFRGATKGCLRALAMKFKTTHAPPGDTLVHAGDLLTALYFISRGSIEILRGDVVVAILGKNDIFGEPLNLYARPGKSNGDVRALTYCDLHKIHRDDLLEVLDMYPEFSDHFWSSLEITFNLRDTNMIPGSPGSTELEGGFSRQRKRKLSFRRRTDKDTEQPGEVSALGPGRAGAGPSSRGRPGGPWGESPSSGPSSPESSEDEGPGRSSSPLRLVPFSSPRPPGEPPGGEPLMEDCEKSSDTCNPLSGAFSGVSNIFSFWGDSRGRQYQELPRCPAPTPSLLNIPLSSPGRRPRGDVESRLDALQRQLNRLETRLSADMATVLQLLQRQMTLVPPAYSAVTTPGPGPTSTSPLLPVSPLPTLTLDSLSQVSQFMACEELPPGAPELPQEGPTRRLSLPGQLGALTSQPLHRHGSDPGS
row,SMILES,"hERG current change (%, negative = inhibition) at 1uM"
1,COc1ccc(N2CCN(C(=O)c3oc4ccccc4c3NC(=O)Cc3cccc(OC)c3)CC2)cc1,3.16%
2,O=C(NCc1ccco1)c1cccc(NS(=O)(=O)c2ccccc2F)c1,6.58%
3,Cc1ccc(C(=O)NCCNS(=O)(=O)c2ccccc2)cc1,-1.17%
4,CC(C)Oc1cccc(C(=O)C2CCCN(C3CCOCC3)C2)c1 (stereo not drawn),-5.96%
5,COCCn1c(SCC(=O)NC2(C#N)CCCCC2)nc2ccccc2c1=O,-12.8%
6,CC1CC(C)CN(c2nc3c(c(=O)n(C)c(=O)n3C)n2C)C1 (stereo not drawn),11.1%
7,COc1cccc(CN2CCN(Cc3cc(OC)c(OC)cc3[N+](=O)[O-])CC2)c1.O=C(O)C(=O)O,-18.5%
8,COc1ccc(NC(=S)N2CCN(c3ccc([N+](=O)[O-])cc3)CC2)cc1OC,-82.2%
9,O=c1oc(-c2ccco2)nc2sc3c(c12)CCCC3,11.5%
10,COc1ccc(-n2c(SCC(=O)NCc3cccs3)nnc2-c2ccoc2C)cc1,-55.9%
11,Cc1ccc(OC(=O)c2ccc3nc(C)sc3c2)cc1,10%
12,CCCNc1c(NS(=O)(=O)c2ccc(C(C)(C)C)cc2)c(=O)oc2ccccc12,9.75%
13,CC(C)Oc1ccc(S(=O)(=O)N2CCOCC2)cc1NC(=O)C1=COCCO1,11%
14,Br.COc1ccccc1NS(=O)(=O)c1cc(N2Cc3ccccc3C2=N)ccc1N1CCOCC1,-61.2%
15,CC1(C)CC(c2nc(-c3ccc([N+](=O)[O-])cc3)cs2)CCO1 (stereo not drawn),9.08%
16,COc1ccc(CNC(=S)Nc2ccc(-c3ccccc3)cc2)cc1,6.99%
17,CCCCN(CCCC)CCNC(=O)CN1C(=O)CSc2ccc(S(=O)(=O)N3CCOCC3)cc21,-3.76%
18,O=C(CN1C(=O)CCSc2ccccc21)Nc1ccc2c(c1)OCO2,-4.53%
19,CCOC(=O)C1(CCc2ccccc2)CCN(Cc2csc(C(C)=O)c2)CC1,-33.6%
20,O=C(O)c1ccc(-n2nnnc2SCc2ccccc2)cc1,7.44%
21,Cc1ccc(S(=O)(=O)NC(C)C(=O)NC2CCCCCC2)cc1 (stereo not drawn),-2.05%

row,SMILES,"hERG current change (%, negative = inhibition) at 1uM"
1,Cc1ccnc(NC(=O)Cn2cc([N+](=O)[O-])cn2)c1,10.4%
2,COC(=O)c1cc2ccsc2n1Cc1ccccc1F,-2.01%
3,O=C(NNS(=O)(=O)c1ccc(F)cc1)C1CC(c2cccnc2)=NO1 (stereo not drawn),14.8%
4,NC(=O)C1(N2CCCCC2)CCN(CC(=O)Nc2cc(Cl)ccc2Cl)CC1,-55.3%
5,CCCN1CCN(CC(=O)Nc2nc3ccccc3s2)CC1,-17.9%
6,O=C1CC2(CCN(C(=O)c3cccc(Cl)c3)CC2)Oc2ccccc21,-46.6%
7,Cc1cc(N2CCN(C)CC2)n2cc(-c3ccc(F)cc3)nc2n1,-89.8%
8,CC(=O)c1ccc2c(c1)OCCOCCOc1ccc(C(C)=O)cc1OCCOCCO2,-84.8%
9,CC(C)n1c(=N)c(C(=O)NCCc2ccccc2)cc2c(=O)n3ccccc3nc21,-78.6%
10,CCCCCCn1cc(C(=O)O)c(=O)c2ccccc21,-84.4%
11,COc1cc(OC)cc(C(=O)NC(=S)Nc2nnn(C)n2)c1,13%
12,CCOC(=O)C1(Cc2cccc(OC)c2)CCCN(Cc2nccn2CC)C1 (stereo not drawn),-13.5%
13,COc1ccc(C(=O)Nc2ccnn2C2CCN(Cc3ccc4nonc4c3)CC2)cc1,-0.334%
14,CCN(CC)CCn1c(SCC(=O)NCc2ccco2)nc2c(sc3ccccc32)c1=O,-50.4%
15,COc1ccc(C)cc1NC(=O)CCN1CCN(C/C=C/c2ccccc2)CC1,-70.9%
16,COc1cccc2c1OCC(CN1CCN(Cc3ccccc3)C(CCO)C1)=C2 (stereo not drawn),-4.17%
17,O=C(NCCCN1CCOCC1)c1ccc(N2CCCC2)c([N+](=O)[O-])c1,4.41%
18,CCCC(=O)N1CCN(c2ccc(NC(=O)c3ccc(N4CCCC4)c([N+](=O)[O-])c3)cc2Cl)CC1,-8.46%
19,O=C(C1CC(=O)N(c2ccccc2)C1)N1CCN(c2ccc(F)cc2)CC1 (stereo not drawn),-8.63%
20,COc1ccc(-c2c[n+]3c(n2-c2ccccc2)SCC3)cc1.[Br-],-6.21%
21,O=C(CN1CCN(c2ccc(Cl)cc2)CC1)Nc1ccc(F)cc1,-28.1%
